# According to PubChem BioAssay AID893 (National Center for Advancing Translational Sciences (NCATS), 2007):
# Values joined by “and” are separate entries in the source; they are usually repeats but may differ in a detail not shown here. Equal values may be shown once. The whole screen tested about 75,000 compounds, of which about 5,700 (7.6%) were called active. Another 7% or so got no clear call; they are omitted. The sample as a whole holds a higher share of actives than the screen did. A number with no mark means an inactive call. Calls come from the whole dose curve; as a rule, active = well fitted inhibition curve with a large enough effect; inconclusive = small, poorly fitted or top-dose-only effect; inactive = no such curve, though single readings can be large or run the other way.
# Target: 3-hydroxyacyl-CoA dehydrogenase type-2 (Homo sapiens) (UniProt Q99714)
# Experiment: qHTS Assay for Inhibitors of HSD17B4, hydroxysteroid (17-beta) dehydrogenase 4;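 note: the protocol describes HADH2 (HSD17B10) and not the HSD17B4 of the title; nearly all actives have a fitted effect of over 70% in size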
# Conditions: recombinant HSD17B10, NADH fluorescence kinetic; series mostly up to 57.1 µM; activity change, negative = inhibition: at the top concentration
# Method in brief: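 Activity followed as NADH fluorescence increase (ex 360, em 450 nm) every 30 seconds for 4 min, using final 90 uM beta-hydroxybutyryl CoA and 1 mM NAD+. Recombinant His-tagged enzyme, 20 nM, pH 9.0 Tris buffer, 15 min compound preincubation.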
# % is set by controls: 0 for no effect and ±100 for the full control effect; potency is the fitted concentration of half-maximal effect.
SMILES,"activity change, negative = inhibition",Potency
O=C(NCCCN1CCN(C2CCCCC2)CC1)Nc1ccccc1C(F)(F)F,13%,
CC(=O)Nc1ccc(N2CCOCC2)c(C(=O)Nc2cccc(C)c2)c1,3.99%,
COc1ccc(S(=O)(=O)N2CCCC(C(=O)N3CCN(C)CC3)C2)cc1C (stereo unspecified),10.7%,
O=C(CNS(=O)(=O)c1ccc(Br)s1)NCc1ccc2c(c1)OCO2,6.92%,
O=c1cccc(-c2ccc(Br)cc2)o1,-12%,
CCOc1nc(-c2ccc(OC)cc2)ccc1-c1noc(-c2cc(OC)c(OC)c(OC)c2)n1,,3.16 µM (active)
COc1ccc(-n2c(SC)nc(O)cc2=O)cc1,8.7%,
Nc1nc2c(nc(Cl)n2C2OC(CO)C(O)C2O)c(=O)[nH]1 (stereo unspecified),2.31%,
CCOc1ccccc1N(CC(=O)Nc1ccccc1C(=O)OC)S(C)(=O)=O,-13.6%,
O=C(O)c1ccc(COc2c(F)c(F)cc(F)c2F)o1,0.716%,
Fc1ccc2nc(Nc3nc4c(s3)CCCC4)sc2c1,,25.1 µM (active)
CCCn1c(C(O)c2ccc(OCC)cc2)nc2ccccc21 (stereo unspecified),4.24%,
Cc1ccc(NC(=O)c2cc(-c3ccc(C)o3)nc3ccccc23)nc1,,31.6 µM (active)
COc1cccc([C@H]2Oc3ccc(OC)cc3/C(=N\OCC[C@@H]3C=C[C@H](OC(C)=O)[C@H](COC(C)=O)O3)[C@@H]2O)c1,-5.53% [at 11.4 µM],
CC1CCN(C(=O)CSc2ccc3nnc(-c4cccc(F)c4)n3n2)CC1,-12.3%,
O=c1c2cc3c(=O)n(CC4CCCO4)c(=O)c3cc2c(=O)n1CC1CCCO1 (stereo unspecified),-21.7%,
CC(=O)Nn1cc2c(=O)n(C)c(=O)n(C)c2c1,5.62%,
CC1OC2C(OC1C)N(S(C)(=O)=O)CCN2S(C)(=O)=O (stereo unspecified),-1.39%,
CCOC(=O)c1nc(-c2ccc3c(c2)OCO3)[nH]c1C,,20 µM (active)
Cc1ccc(-n2nc(-c3ccco3)cc2C(=O)NCc2cccnc2)cc1,-29.6%,
CC1(C)CC(=O)C(C=NCc2cccnc2)=C(O)C1,-0.881%,
COc1ccc(-c2nnc(SCC(=O)c3cccs3)o2)c(OC)c1,-0.925%,

SMILES,"activity change, negative = inhibition",Potency
FC(F)(F)c1cc(-c2cccs2)nc(NCc2ccco2)n1,,31.6 µM (active)
COC(=O)C1=C(C)N(C)C(C)=C(C(=O)OC)C1c1cccc(Br)c1,-5.98%,
CO[C@@H]1COC(=O)[C@H](Cc2ccccc2)NC(=O)C/C=C\[C@@H](C)[C@H](OC)COC(=O)[C@@H](C)NC(=O)C/C=C\[C@H]1C,5.16% [at 11.4 µM] and 0.0428% [at 11.4 µM],
COc1ccc(OC)c(Nc2nc(-c3ccc(O)c(O)c3)cs2)c1,,7.94 µM (active)
CCC(C)(C)N=C(NC#N)Nc1cccnc1,-14.3%,
CCN(CC)C(=O)CSc1nnc(-c2cccc(OC)c2)o1,10.4%,
ON=C1/C(=N\O)CC2(C/C1=N/O)OCCO2,5.01%,
COc1ccc(-n2nnc3c(=O)n(CC(=O)OCc4ccccc4)cnc32)cc1,1.02%,
N#Cc1nc(Cc2ccccc2)oc1NCCc1ccccc1,-12.5%,
C=C(C)Cn1c(N2CCN(CC)CC2)nc2c1c(=O)[nH]c(=O)n2C,1.14%,
CC(C)CN1CCc2nc(-c3ccccc3)c3c(c2C1)COC(C)C3 (stereo unspecified),-2.26% [at 11.4 µM],
CN1CCC(CNC(=O)c2ccc(-n3c(=O)c(=O)[nH]c4ccccc43)cc2)CC1,-9.01%,
Cc1ccc(-c2nn(CC(C)(C)C)c3ncnc(N)c23)cc1,4.95%,
O=C(O)c1c(Br)c(Br)c(Br)c(Br)c1C1c2ccc(O)cc2Oc2cc(O)ccc21,,0.794 µM (active)
COc1ccc(OCC(=O)N2CCOCC2)cc1,8.6%,
CC(C)(C)c1ccc(OC2C=CC(C#Cc3ccccc3)OC2CO)cc1 (stereo unspecified),-6.55% [at 11.4 µM],
O=C(Oc1cccnc1)c1cc2ccccc2oc1=O,,25.1 µM (active)
C=C[C@](C)(O)CCC1C(=C)CCC2[C@@](C)(CO)CCC[C@@]12C (stereo partly specified),-2.46%,
CCOC(=O)N1CCN(Cc2oc(CO)cc(=O)c2O)CC1,9.28%,
Cc1ccc2c(c1)c1ncnc(N3CCc4ccccc4C3)c1n2C,,31.6 µM (active)
O=C(c1csnn1)N1CCC[C@@]2(CCN(Cc3nccs3)C2)C1,7.36%,
COc1cccc2sc(Nc3nc(C)c(C(C)=O)s3)nc12,-6.55%,

SMILES,"activity change, negative = inhibition",Potency
CCCc1[nH]nc2c1C(C1CC=CCC1)C(C#N)=C(N)O2 (stereo unspecified),-17.4%,
Cc1ccnc(N2CCCC(C(=O)Nc3cc(F)ccc3C)C2)n1 (stereo unspecified),,25.1 µM (active)
COc1ccc2[nH]c3ccc(OC)cc3c2c1,,25.1 µM (active)
CCn1c(=N)c(C(=O)NCCCOC)cc2c(=O)n3cccc(C)c3nc21,,31.6 µM (active)
COc1ccc(N)c(OC)c1,3.29%,
CCOc1cccc(=O)c2c(C)n(CC3CCCO3)c(C)c12 (stereo unspecified),-1.23%,
O=C(Nc1ccccc1)Nc1ccccc1C(=O)NCc1ccco1,0.806%,
O=Cc1c(Cl)cccc1Cl,-1.86%,
COC(=O)C1C(=O)CC(C)(O)C(C(=O)OC)C1c1ccc2c(c1)OCO2 (stereo unspecified),4.41%,
O=C(NC1CCN(Cc2ccccc2)CC1)c1ccccc1F,12.8%,
Cc1ccc(S(=O)(=O)N2CCC(C(=O)OCC(=O)N3CC(=O)Nc4ccccc43)CC2)cc1,9.91%,
O=C(CN1C(=O)CCS(=O)(=O)c2ccccc21)NCc1ccc(F)cc1,2.42%,
CC(=O)OCC(=O)[C@@]1(O)CC[C@@H]2[C@H]3CCC4=CC(=O)C=C[C@]4(C)[C@]3(F)[C@@H](O)C[C@@]21C,-3.22% [at 25.6 µM],
CCOC(=O)N1CCN(C(=O)CNC(=O)Cc2ccc(Cl)cc2)CC1,8.58%,
O=C(NCc1ccccn1)c1ccc2nc(-c3ccco3)c(-c3ccco3)nc2c1,,12.6 µM (active)
Nc1nc2nc(Cl)[nH]c2c(=O)[nH]1,-5.13%,
CCOC(=O)C1=C(CC)Nc2ccccc2N=C1NC(=O)c1cccc(S(=O)(=O)N2CCCC2)c1,-10.6%,
FC(F)(F)c1nnc2sc(-c3ccco3)nn12,6.1%,
CC1(C)CN=C(N2CCN(c3ncnc4sc5c(c34)CCCC5)CC2)S1,-2.18%,
CC1CCCCC1NC(=O)CCS(=O)(=O)c1cccc2nonc12 (stereo unspecified),-8.2%,
Cc1ccc(SCCN2C(=O)NC(C)(C)C2=O)cc1,5.53%,
CN(C)c1ncc2nc(-c3ccc(F)cc3)c(=O)n(Cc3ccc(F)cc3)c2n1,,3.98 µM (active)
